# From PubChem BioAssay AID1532 (PCMD, 2009)
# About 420 (0.38%) of roughly 110,000 compounds were called active. Cut-off read from the data, not from the text of the source: active = inhibition above about 30% (passing the limit was not always enough); inconclusive = no clear call, values can overlap the other calls. The full list was thinned out, with actives kept by preference.
# System: RmlC (dTDP-4-dehydrorhamnose 3,5-epimerase) and RmlD (dTDP-4-dehydrorhamnose reductase), coupled enzyme assay
# Test: RmlC and RmlD coupled enzyme inhibitors, primary screen, biochemical, 384-well, compound mixtures, retest (AID 1532)
# Conditions: 384-well mixture HTS, at 5.5 µM, stronger effect = higher value
# [1] = measured here: mean retest inhibition
smiles,measurement,setting,value
Cc1ccc(-c2csc(NCCc3nc4cc(Cl)c(Cl)cc4n3CCOCCO)n2)cc1,inhibition,,7.32% (inactive)
C=CCNC(=O)c1csc(-c2ccccc2)n1,inhibition,,10.9% (inactive)
C=CCNc1nc(N)c(C(=C(C#N)C#N)c2ccccc2)s1,inhibition,"above what the read-out allows, likely interference",654% (active)
CCOC(=O)CN1C(=O)N[C@@H](c2ccc(Br)cc2)C(C(C)=O)=C1C,inhibition,,-1.77% (inactive)
COC(=O)c1c(C)cc(O)c(C)c1O,inhibition,,12% (inactive)
CC(C)(C)Oc1ccccc1Nc1nc(NCCO)nc(N2CCCC2)n1,inhibition,,-10.1% (inactive)
NC1=NC[C@@H](Cc2ccc(O)cc2)N1CC1CCCCC1,inhibition,,10.2% (inactive)
C=CCOC(=O)C1=C[C@@H](c2ccccc2)C[C@@H](OCc2ccc(CO)cc2)O1,inhibition,,4.95% (inactive)
CC[C@H](C)[C@@H](C(=O)N1CCNCC1)n1cc([C@@H](N)Cc2ccc(O)cc2)nn1,inhibition,,-30% (inactive)
CC1(c2nnc(-c3ccncc3)o2)CC(c2cccnc2)=NO1 (stereo not drawn),inhibition,,-44.9% (inactive)
O=C1CCC(=O)N(O)CCCCCNC(=O)CCC(=O)N(O)CCCCCNC(=O)CCC(=O)N(O)CCCCCN1,inhibition,,-1.74% (inactive)
Fc1ccc2nc(N3CCCCC3)sc2c1,inhibition,,-11.1% (inactive)
Fc1ccc2nc(Nc3nc4c(s3)CCCC4)sc2c1,inhibition,,35.3% (active)
same,inhibition,[1],127%
O=C(CCS(=O)(=O)c1ccccc1)Nc1nc2c(s1)CCCC2,inhibition,,-10.7% (inactive)
CCCCN1C(N)=NC[C@@H]1CC1CCCCC1,inhibition,,6.72% (inactive)
NC(=O)[C@H]1CC2(CC(c3cccc(NC(=O)[C@H]4CCC(=O)N4)c3)=NO2)CN1C(=O)c1ccccc1C(=O)c1ccccc1 (stereo partly drawn),inhibition,,20.3% (inactive)
Cc1cccc(NC(=S)NCc2ccc3[nH]c4c(c3c2)CCCC4)c1,inhibition,,-2.9% (inactive)
COc1ccc(SCCN2CCN(CC(C)C)CCC2=O)cc1,inhibition,,8.87% (inactive)
COc1ccc(C(=O)Nc2nc(-c3ccc(S(=O)(=O)N4CCOCC4)cc3)cs2)cc1,inhibition,,-26.7% (inactive)
CCOC(=O)c1csc(NC(=O)c2ccc(S(=O)(=O)N3CCCC3)cc2)n1,inhibition,,96.7% (active)
same,inhibition,[1],82.9%
CCOC(=O)CSc1nnc(NC(=O)c2cccc(S(=O)(=O)N3CCCC3)c2)s1,inhibition,,5.07% (inactive)
Cc1nc(-c2ccc(Cl)cc2)sc1C1(C)CC(c2ccccc2F)=NO1 (stereo not drawn),inhibition,,7.68% (inactive)
COC(=O)C1=C[C@@H](C(=O)OC)[C@@H]2C3=C(C(=O)[C@]2(C)NC(=O)c2ccccc2)[C@H](C)n2c(=O)n(C)c(=O)n2[C@@H]3C1,inhibition,,2.28% (inactive)
O=C(C1=C[C@H](c2ccc(C(F)(F)F)cc2)C[C@H](OCc2ccc(CO)cc2)O1)N1CCN(Cc2ccccc2)CC1,inhibition,,3.78% (inactive)
CCN1C(=O)N[C@@H](c2ccccc2)C(C(=O)OC)=C1C,inhibition,,-30% (inactive)
Cc1ccc(C)c(CSc2nc(-c3ccco3)nc3c2c(=O)n(C)c(=O)n3C)c1,inhibition,,4.13% (inactive)
C/C=C(/C)C(=O)Nc1cccc(C2=NOC3(C2)C[C@@H](C(N)=O)N(C(=O)C2(C)CC2)C3)c1 (stereo partly drawn),inhibition,,4.45% (inactive)
NC(=O)C1=C[C@@H](c2csc3ccccc23)C[C@@H](OCc2ccc(CO)cc2)O1,inhibition,,19.8% (inactive)
CCCCCCCCCCCCN1[C@@H](CC(C)=O)c2cc(F)cc(F)c2S1(=O)=O,inhibition,,-11.3% (inactive)
COc1ccccc1C1=CC(=O)CCC1,inhibition,,7.57% (inactive)
CC1(C)C2CC[C@]3(C)C(CC=C4[C@@H]5C[C@@](C)(CO)CC[C@]5(C(=O)O)CC[C@]43C)[C@@]2(C)CC[C@@H]1O (stereo partly drawn),inhibition,,9.9% (inactive)
CCO[C@@H]1OC(C(=O)NC2CC2)=C[C@H](C)[C@H]1CCCO,inhibition,,-10.3% (inactive)
COC(C[C@@H](O)[C@H](C)[C@H](O)COCc1ccccc1)OC,inhibition,,2.05% (inactive)
C[C@@H](C(=O)N1CCNCC1)n1cc(CCC(=O)O)nn1,inhibition,,-10.6% (inactive)
O=C(O)C1=C[C@H](c2cccs2)C[C@H](OCCCCO)O1,inhibition,,5.69% (inactive)
OCC[C@H]1C[C@H](O)[C@@H](O)[C@]2(CCCCO2)O1,inhibition,,7.31% (inactive)
C#CCOCCOCCOCCNc1nc(N2CCN(C(=O)[C@H](C(C)C)n3cc(CCO)nn3)CC2)nc(N2CCN(C(=O)[C@H](C(C)C)n3cc(CCO)nn3)CC2)n1,inhibition,,-12.1% (inactive)
C=CC1C(OC2OC(CO)C(O)C(O)C2O)OC=C(C(=O)OC)C1CC1CC(=O)CC(CC(=O)CCc2ccc(O)cc2)O1 (stereo not drawn),inhibition,,3.85% (inactive)
C#CCNC(=O)C1=C[C@@H](c2ccccc2)[C@H](CCCO)[C@@H](OCC)O1,inhibition,,0.66% (inactive)
Cc1c(NC(=O)c2coc(=O)c(Br)c2)c(=O)n(-c2ccccc2)n1C,inhibition,,75.6% (active)
same,inhibition,[1],104%
CC(=O)n1cc([C@@H]2C=C(C(=O)N3CCN(Cc4ccc5c(c4)OCO5)CC3)O[C@H](OCc3ccc(CO)cc3)C2)c2ccccc21,inhibition,,5.68% (inactive)
Cc1ccc(NC(=O)N2CCSc3ccccc32)cc1,inhibition,,-8.05% (inactive)
CN(C(=O)c1ccccn1)c1nnc(-c2ccccn2)s1,inhibition,,73.7% (active)
same,inhibition,[1],110%
COC(C[C@H](O)CC(=O)[C@@H](C)OCc1ccccc1)OC,inhibition,,5.9% (inactive)
COC(=O)Nc1c(C)n(C)n(-c2ccccc2)c1=O,inhibition,,3.72% (inactive)
CC(C)CC(CO)N1CCN(C(=O)c2ccc(Cl)cc2Cl)CCC1=O (stereo not drawn),inhibition,,-11.9% (inactive)
COc1ccc(COCCN2CCN(S(=O)(=O)c3ccccc3)CCC2=O)cc1,inhibition,,2.31% (inactive)
CCCCN1C(N)=NC[C@@H]1Cc1ccccc1,inhibition,,-9.09% (inactive)
C=C1CCN([C@H](C(=O)NCc2cc(OC)c(OC)c(OC)c2)C(C)C)S(=O)(=O)c2ccccc21,inhibition,,5.25% (inactive)
NC(N)=NCCCc1cn(CC(=O)N2CCNCC2)nn1,inhibition,,-8.74% (inactive)
COc1ccc(C2/C=C\CN(S(=O)(=O)c3cccs3)CC(=O)N2Cc2ccc(F)cc2)cc1 (stereo not drawn),inhibition,,-18.6% (inactive)
COc1ccc(-c2nnc(SCC(=O)c3ccc4c(c3)OCCO4)o2)cc1,inhibition,,-6.96% (inactive)
COc1ccc2c(c1)CCNC2Cc1ccc(OC)c(O)c1 (stereo not drawn),inhibition,,-40.5% (inactive)
COc1ccc(CNC(=O)c2cc3c(=O)n4ccccc4nc3n(CC3CCCO3)c2=N)cc1 (stereo not drawn),inhibition,,-12.4% (inactive)
CC(C)[C@@H]1NC(=O)c2cc([N+](=O)[O-])cc(I)c2NCCC[C@@H](C(=O)NC(CC(=O)O)C(N)=O)NC(=O)[C@H](CO)NC1=O (stereo partly drawn),inhibition,,-19.9% (inactive)
COC(C[C@@H]1O[C@@H]1C(=O)[C@H](C)OCc1ccccc1)OC,inhibition,,-11.7% (inactive)
CCCn1c(=NC(C)=O)c(C(=O)OCC)cc2c(=O)n3ccccc3nc21,inhibition,,48.4% (active)
same,inhibition,[1],60.1%
CC(=O)c1ccc2c(ccc3ccccc32)c1,inhibition,,5.48% (inactive)
NC(=O)CC[C@@H]1NC(=O)[C@@H]2CCCN2C(=O)c2cc([N+](=O)[O-])cc(F)c2NCCC[C@@H](C(N)=O)NC1=O,inhibition,,-71.2% (inactive)
CC(C)(C)CN1C(=O)C(=O)NC[C@H]1Cc1cccc2ccccc12,inhibition,,-1.48% (inactive)
O=c1[nH]snc1-c1c(Cl)cccc1Cl,inhibition,,-15.8% (inactive)
O=C1N[C@H](Cc2ccccc2)C(=O)N[C@H]1Cc1cn(S(=O)(=O)c2ccccc2)c2ccccc12,inhibition,,-14.5% (inactive)
CCOC(=O)c1c(NC(=O)C(C)Sc2c[nH]c3ccccc23)sc2c1CCC2 (stereo not drawn),inhibition,,-9.18% (inactive)
CNC(=O)c1[nH]cnc1C(=O)N[C@@H](CC(C)C)C(=O)OC(C)(C)C,inhibition,,-13.2% (inactive)
CC1(OC(=O)CCc2ccccc2)C(=O)C=C2C=C(c3ccc(C#N)cc3)N(CCc3ccccn3)C=C2C1=O (stereo not drawn),inhibition,,3.85% (inactive)
CCO[C@@H]1OC(C(=O)N2CCOCC2)=C[C@H](C)[C@H]1CCCO,inhibition,,-9.82% (inactive)
Cc1cc(C(=O)Nc2c(C)n(C)n(-c3ccccc3)c2=O)cs1,inhibition,,-9.2% (inactive)
COc1ccc(C2/C=C\CN(CC(C)C)CC(=O)N2Cc2ccc(F)cc2)cc1 (stereo not drawn),inhibition,,-6.08% (inactive)
N#CCc1c(C#N)c(N)nc(N2CCCC2)c1C#N,inhibition,,14.6% (inactive)
NC(=O)C1=C[C@H](c2csc3ccccc23)C[C@H](OCc2ccc(CO)cc2)O1,inhibition,,-63% (inactive)
CCCC[C@@H]1CN=C(N)N1CCc1cccc(F)c1,inhibition,,4.76% (inactive)
COP1(=O)C[C@@H](O)[C@@H](O)[C@@H](COCc2ccccc2)O1 (stereo partly drawn),inhibition,,11.1% (inactive)
O=C1N[C@@H](Cc2ccccc2)C(=O)N2[C@@H]3N(S(=O)(=O)c4ccc(F)cc4)c4ccccc4[C@]3(Br)C[C@@H]12,inhibition,,-18.2% (inactive)
CCN1C(=O)N[C@@H](c2ccccc2)[C@H](C(C)=O)[C@H]1C,inhibition,,-8.96% (inactive)
C#CCNC(=O)[C@H](Cc1ccc(C(=O)c2ccccc2)cc1)NC(=O)OC(C)(C)C,inhibition,,-13.5% (inactive)
C#CCOCCOCCOCCNc1nc(N2CCN(C(=O)[C@H](CCC(=O)O)n3cc(C(N)CO)nn3)CC2)nc(N2CCN(C(=O)[C@H](Cc3ccc(O)cc3)n3cc(C(N)[C@H](C)CC)nn3)CC2)n1 (stereo partly drawn),inhibition,,7.3% (inactive)
CCO[C@@H]1OC(C(N)=O)=C[C@H](c2ccc(Br)cc2)[C@H]1CCCO,inhibition,,3.81% (inactive)
O=c1oc2cc(O)ccc2cc1-c1ccc(F)cc1,inhibition,,136% (active)
same,inhibition,[1],118%
CC1(C)C=C2[C@H]3CC[C@@H]4[C@@]5(C)CCC(=O)C(C)(C)[C@@H]5CC[C@@]4(C)[C@]3(C)CC[C@@]2(C(=O)O)CC1,inhibition,,9.38% (inactive)
COCc1cc(=O)[nH]c2cc(NC(=O)C(F)(F)F)c(C)cc12,inhibition,,39.2% (active)
same,inhibition,[1],46.2%
Cc1ccc(-c2cc(=O)c3ccc(F)cc3[nH]2)cc1,inhibition,,-13.2% (inactive)
